Screens deposited in PubChem BioAssay by National Center for Advancing Translational Sciences (NCATS).
Rows were chosen to be rich in hits. Some 7.5% of all compounds tested hit in one or more screens of this group.
Luc counter: Kinase-Glo luciferase inhibition (counter-screen); Q27757; Kinase-Glo luciferase, ATP luminescence, 8 min; Potency, µM (top dose mostly 38.3 µM), for inactives: top-dose activity change, negative = inhibition, usual class: inhibitors; actives 0.28% (n = 200,000); note: % is set by controls: 0 for no effect and ±100 for the full control effect; nearly all actives have a fitted effect of over 60% in size
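Compound is pinned into ATP-containing buffer (10 uM ATP, imidazole pH 7.2, 7 mM MgCl2). Kinase-Glo luciferase reagent is then added. Light output is recorded following an 8-min room-temperature incubation.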
FLuc modulator: inhibits or activates purified firefly luciferase, miR-21 counter-screen | purified FLuc, Km substrates, luminescence inhibition | P08659 | Potency, µM (highest dose often 57.5 µM), for inactives: at the highest dose activity change, negative = inhibition, usual class: inhibitors | actives 6.9% (n = 360,000);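 note: plate controls were vehicle for no effect and reference inhibitor for full effect; nearly all actives have a fitted effect of over 55% in size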
Target sequence (P08659 whole entry, looked up): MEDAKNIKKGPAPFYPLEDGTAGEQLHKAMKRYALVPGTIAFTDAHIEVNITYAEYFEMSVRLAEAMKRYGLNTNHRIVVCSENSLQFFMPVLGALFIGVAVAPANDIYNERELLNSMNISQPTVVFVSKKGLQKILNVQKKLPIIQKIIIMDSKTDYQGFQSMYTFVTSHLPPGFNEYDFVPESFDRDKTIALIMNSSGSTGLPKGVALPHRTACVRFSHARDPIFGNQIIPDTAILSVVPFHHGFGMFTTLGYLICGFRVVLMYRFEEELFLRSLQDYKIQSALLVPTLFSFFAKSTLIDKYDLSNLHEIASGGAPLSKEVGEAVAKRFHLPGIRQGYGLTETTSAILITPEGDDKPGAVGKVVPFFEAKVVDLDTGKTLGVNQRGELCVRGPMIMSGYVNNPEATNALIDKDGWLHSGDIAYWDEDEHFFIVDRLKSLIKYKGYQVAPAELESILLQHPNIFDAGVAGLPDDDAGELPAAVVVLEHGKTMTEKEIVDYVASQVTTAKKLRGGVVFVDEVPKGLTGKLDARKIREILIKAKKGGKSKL
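Purified P. pyralis luciferase, 10 nM final, with Km-level 10 uM D-luciferin and 10 uM ATP in 50 mM Tris acetate pH 7.5, 10 mM Mg acetate, 0.01% Tween-20, 0.05% BSA; 6-point qHTS titration about 60 µM downward; luminescence read.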
NPC1 prom act: NPC1 promoter activation; Huh7 NPC1 promoter luciferase reporter, 24 h; Potency, µM (titrated, usually from 9.22 µM), for inactives: top-dose activation, hits mostly activators; actives 2.4% (n = 320,000); note: % of control where 0% means no effect; nearly all actives have a fitted effect of over 60% in size
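Compounds in DMSO were transferred onto Huh7 NPC1-luciferase reporter cells pre-incubated 2 h; after 24 h at 37 °C, Amplite reagent was dispensed and luminescence recorded 10 min later.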
Rab9 prom act: activates the Rab9 promoter. Huh7 Rab9 promoter-luciferase reporter, luminescence, 24 h. Potency, µM (top dose mostly 9.22 µM), for inactives: at the highest dose activation, negative = inhibition, most hits filed as activators. actives 2.8% (n = 320,000). AID 485297; note: % of control where 0% means no effect; nearly all actives have a fitted effect of over 60% in size
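Luciferase signal after 10 min detection reagent at ambient indicates Rab9 promoter upregulation; stably transfected Huh7 cells were treated 24 h with compound in DMSO at 37 °C, 5% CO2.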
ELG1 genotox: genotoxicity induction in ELG1-luciferase HEK293T cells. HEK293T ELG1-luciferase reporter, luminescence, 16 h. Potency, µM (titrated, usually from 46 µM), for inactives: top-dose activity change, positive = activation, hits mostly activators. actives 1.3% (n = 330,000). AID 504466; note: % of control where 0% means no effect; nearly all actives have a fitted effect of over 60% in size
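HEK293T cells expressing luciferase-tagged ELG1 were treated with compound or DMSO for 16 hr at 37°C. Luciferase activity was then read after 30 min with ONE-Glo at room temperature; rising signal flags genetic stress.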
SMN2 splice enh: increases expression of the SMN2 splice variant | Potency, µM (top dose mostly 46.1 µM), for the others: at the top dose activity change, positive = activation, actives largely listed as activators | actives 2.8% (n = 210,000) | HEK293 SMN2-luciferase splicing reporter, luminescence, 30-36 h; note: % of control where 0% means no effect; nearly all actives have a fitted effect of over 55% in size
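qHTS luciferase splicing reporter: luminescence rises when SMN2 exon 7 is included in transfected HEK293 cells. Compound exposure lasted 30-36 h at 37C, with 4.5 mM final sodium butyrate as control, followed by a ONE-Glo read.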
Starred values were filed as active, the others as inactive; ? = inconclusive; / = no result given; [ ] = another dose, or the depositor's remark. Calls come from the whole dose curve; as a rule, active = well fitted curve in the direction sought with a large enough effect; inconclusive = small, poorly fitted or top-dose-only effect, or another doubt; inactive = no such curve, though single readings can be large; an effect the other way counts as inactive or inconclusive. Potency is the fitted concentration of half-maximal effect.

SMILES | Luc counter | FLuc modulator | NPC1 prom act | Rab9 prom act | ELG1 genotox | SMN2 splice enh
C/C(=N\Nc1nc(-c2ccccc2O)nc2ccccc12)c1ccccc1 | -7% | ? | 15% | 17% | 0% | /
CCc1ccc(NC(=O)c2cc(-c3ccc4c(c3)OCO4)on2)cc1 | / | -4% | -5% | -4% | 3% | /
CSc1ccc(CNC(=O)CCn2ccc3cc(S(=O)(=O)N4CCC(C)CC4)ccc32)cc1 | / | -4% | / | / | / | /
CC(Oc1ccccc1F)C(=O)Nc1ccc2ccccc2c1 (stereo not drawn) | 2% | ? | -4% | 5% | 2% | 3.5µM*
O=S(=O)(c1ccc2nc(Nc3ccc(Br)cc3F)ccc2c1)N1CCCC1 | / | -5% | / | / | / | /
O=C(c1cc(-c2cccc3ccccc23)nc2ccccc12)N1CCN(CCO)CC1 | / | / | / | / | -4% | /
C[C@@H]1[C@H]2CC[C@@H]3[C@@H]4CC=C5C[C@@H](N(C)C)CC[C@]5(C)[C@@H]4CC[C@@]32CN1C | -3%[17.1 µM] | / | / | / | / | -19%[20.6 µM]
Cc1ccc(C2=NN=C(NC(=O)CSc3nncn3C)SC2)cc1 | 4% | 2.4µM* | 2.2µM* | 1.4µM* | ? | 8.9µM*
Cc1ccc(CNC(=O)c2ccc(N3CCCC3)c(NC(=O)Nc3ccc(F)c(Cl)c3)c2)cc1 | / | 3% | / | / | / | /
CC(NC(=O)C1CCN(S(=O)(=O)c2ccc3c(c2)oc(=O)n3C)CC1)c1ccccc1 (stereo not drawn) | / | -4% | / | / | / | -11%
COc1cc(/C=N/Nc2nn3cnnc3c3ccccc23)ccc1O | 13µM* | 2.7µM* | 14% | 8% | 1% | 10%
O=C(CNc1cccc2ccccc12)N/N=C/c1ccc[nH]1 | / | -2% | -37% | -44% | 7% | /
O=C(Nc1nc2ccccc2s1)Nc1ccc(F)cc1F | / | 0.85µM* | 1µM* | 1.3µM* | 4.1µM* | /
Cc1ccc(CNC(=O)c2nnc(Cc3cccc(F)c3)o2)cc1 | / | -7% | / | / | / | /
c1cncc(-c2nc(-c3ccco3)cs2)c1 | -4% | ? | 18% | 22% | 29% | ?
CCc1nnc(NC(=O)CSc2nc(-c3ccccc3)cc(-c3ccc(F)cc3)c2C#N)s1 | -3% | 6% | -7% | -2% | 2% | -16%
Cc1nn(C)c(C)c1N=Cc1c(O)ccc2ccccc12 | -8% | 13µM* | 0% | 15% | -1% | 10%
Cc1cc(C)c2nc3nc(C)c(C)cc3c(N)c2c1 | 3% | 17µM* | -17% | -29% | 13% | -79%
COc1ccc(C(=O)N/N=C/C(=O)c2ccccc2)cc1 | / | 1.5µM* | 2.5µM* | ? | 10µM* | /
COC(=O)c1c(NC(=O)C2c3ccccc3Oc3ccccc32)sc2c1CCC(C(C)(C)C)C2 (stereo not drawn) | / | -1% | / | / | / | -2%
Cc1cc(=O)oc2c(C)c(OC(C)C(=O)NCC3CCC(C(=O)O)CC3)ccc12 (stereo not drawn) | / | -1% | 6% | -1% | 1% | /
CN(CC(=O)NCCc1ccc(Cl)cc1)S(=O)(=O)c1cccs1 | / | -2% | -4% | 2% | -5% | /
Cc1cccc(N(C(=O)CCC(=O)Nc2cc(C)on2)C(C(=O)NC2CCCC2)c2ccccc2)c1 (stereo not drawn) | / | 2% | -3% | 0% | -9% | /
CC(C)Cc1cc(C(=O)Nc2ccc(F)cc2F)no1 | -15% | 11µM* | 12% | 14% | 16µM* | -3%
O=S(=O)(N/N=C\c1ccc2c(c1)OCO2)c1ccc(F)cc1 | / | -11% | 0% | 3% | -5% | /
SMILES | Luc counter | FLuc modulator | NPC1 prom act | Rab9 prom act | ELG1 genotox | SMN2 splice enh
Cc1ccc(-n2c(=O)c3cccnc3n2CC(=O)Nc2cc(C)cc(C)c2)cc1 | / | -8% | / | / | / | /
CC1(C)CC(=O)c2c(oc3cc4c(cc23)OCO4)C1 | -6% | / | / | / | / | -33%
CCc1nnc(SC(CC)C(=O)NCCOC)c2cc3occc3n12 (stereo not drawn) | / | -8% | / | / | / | /
CN1c2ccccc2C(C)(C)C12CC(c1ccc(S(=O)(=O)N3CCCCC3)cc1)=NO2 (stereo not drawn) | 2% | -1% | -5% | 8% | -5% | 1.1µM*
O=C(Nc1nc2c(s1)CN(Cc1ccccc1)CC2)C1CCC1 | 1% | 24µM* | ? | 4.5µM* | ? | ?
Cn1nccc1C(=O)Nc1ccn(C23CC4CC(CC(C4)C2)C3)n1 | 4% | 27µM* | 7% | -2% | ? | -56%
CC(=O)Nc1cc(C)nn1-c1nc2ccccc2s1 | -6% | ? | -2% | 26% | ? | 126%
CCOC(=O)c1ccc(NC(=O)N(CC)CC)cc1 | 1% | 19µM* | ? | 2.5µM* | 16µM* | 11µM*
Oc1[nH]c2ccccc2c1C=Nc1ccc2c(c1)OCCO2 | / | 0.85µM* | ? | 1.4µM* | ? | /
O=C(Nc1ccccc1O)c1c(O)c2c([nH]c1=O)CCCC2 | -3% | 7.6µM* | ? | 3.5µM* | ? | 18µM*
CC(Oc1ccccc1)C(=O)Nc1cccc(-c2nc3ccccc3[nH]2)c1 (stereo not drawn) | / | 12µM* | 0% | 0% | -5% | /
COc1ccc(Nc2nnc(SCC(=O)NC3CCS(=O)(=O)C3)s2)cc1 (stereo not drawn) | / | 5.4µM* | 22% | 23% | 11% | /
O=C(/C=C/c1ccccc1O)c1ccco1 | / | 17µM* | -7% | 7% | ? | /
CNc1nnc(-c2ccc(OC)cc2)s1 | -15% | 12µM* | 2.8µM* | 3.2µM* | 16µM* | 13µM*
COc1cc(C=C2C(=O)c3ccccc3C2=O)ccc1O | / | 3µM* | 1% | -7% | 2% | /
COCCn1c(C)cc(C(=O)CSc2nc3ccccc3s2)c1C | -13% | 0.54µM* | 0.35µM* | 0.5µM* | ? | -77%
COC(=O)c1ccnc(SCC(=O)c2ccccc2)c1 | -5% | 3.8µM* | 3.2µM* | 2.8µM* | 15µM* | ?
Cc1ccc(NC(=O)CCc2c(C)nc3ncnn3c2C)cc1Cl | / | 6% | / | / | / | -26%
Cc1cc(NC(=O)CSc2nnc(-c3ccco3)o2)no1 | -2% | 0% | / | / | / | -10%
CCNc1ncc2nc(-c3ccc(Cl)cc3)c(=O)n(C3CC3)c2n1 | -3% | / | / | / | / | 3%
COC(=O)Cn1c(=NC(=O)c2ccc([N+](=O)[O-])s2)sc2cc(Br)ccc21 | 1% | -18% | -4% | -2% | 10% | 17%
COc1ccccc1C(=O)NCCC(=O)NCCc1ccccc1 | / | 4% | -1% | -4% | 14% | /
CCCOc1ccccc1C(=O)Nc1ccc(-c2nc3ccc(C)cc3s2)cc1 | / | 4.8µM* | / | / | / | 13µM*
CCOc1ccc2nc(NC(=O)Nc3cccs3)sc2c1 | -5% | 0.76µM* | ? | 1.6µM* | 2.6µM* | 2.8µM*
CCN(C(=O)Cc1ccccc1OC)c1nnc(-c2ccncc2)s1 | -2% | -18% | -1% | 2% | -2% | -29%
COc1ccccc1N1CCN(C(=O)c2cc(-c3ccc4c(c3)OCO4)on2)CC1 | 0% | ? | 1% | -1% | -6% | 8%
Cc1ccc2oc(-c3cc(NC(=O)c4ncn[nH]4)ccc3O)nc2c1 | / | 2.7µM* | -3% | 2% | 0% | /
